Test results published in PubChem BioAssay AID1159580 (chemical genetic matrix, 2015).
About 2,000 (36%) of roughly 5,500 compounds were called active. Inconclusive results (about 18%) are left out. Rule as the data show it: active = normalized growth mostly below about 0.91 (no sharp cut-off); inconclusive = no clear call, values can overlap the other calls; inactive = mostly above about 0.92. This is one part of the list.

Assay: chemical genetic growth profiling, strain panel (AID 1159580);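 also: tested at 20 µM; growth read once vehicle control cultures reached saturation at 30 °C; 1 = growth at the plate median or of vehicle wells; lower values mean less growth of the strain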
Conditions: growth OD

Measured: normalized growth

CC1CC2C3CCC4=CC(=O)C=C[C@]4(C)[C@@]3(F)[C@@H](O)C[C@]2(C)[C@@]1(O)C(=O)CO (stereo partly drawn)
inactive: S. cerevisiae deletion strains, locus YAL013W, strain DEP1, stronger effect = lower value 0.995 | S. cerevisiae deletion strains, locus YAL021C, strain ccr4, stronger effect = lower value 0.974 | S. cerevisiae deletion strains, locus YAL026C, strain drs2, stronger effect = lower value 0.987 | S. cerevisiae deletion strains, locus YAL030W, strain snc1, stronger effect = lower value 0.96 | S. cerevisiae deletion strains, locus YBL061C, strain skt5, stronger effect = lower value 0.99 | S. cerevisiae deletion strains, locus YBR009C, strain hhf1, stronger effect = lower value 1.03 | S. cerevisiae deletion strains, locus YBR021W, strain FUR4, stronger effect = lower value 0.984 | S. cerevisiae deletion strains, locus YBR023C, strain chs3, stronger effect = lower value 0.983 | S. cerevisiae deletion strains, locus YBR171W, strain sec66, stronger effect = lower value 0.982 | S. cerevisiae deletion strains, locus YBR229C, strain ROT2, stronger effect = lower value 0.989 | S. cerevisiae deletion strains, locus YBR231C, strain swc5, stronger effect = lower value 1.06 | S. cerevisiae deletion strains, locus YBR279W, strain paf1, stronger effect = lower value 1 | S. cerevisiae deletion strains, locus YCL011C, strain gbp2, stronger effect = lower value 0.954 | S. cerevisiae deletion strains, locus YCL016C, strain dcc1, stronger effect = lower value 0.978 | S. cerevisiae deletion strains, locus YCL029C, strain bik1, stronger effect = lower value 0.979 | S. cerevisiae deletion strains, locus YCL061C, strain MRC1, stronger effect = lower value 0.995 | S. cerevisiae deletion strains, locus YCL069W, strain vba3, stronger effect = lower value 0.995 | S. cerevisiae deletion strains, locus YCR088W, strain abp1, stronger effect = lower value 0.996 | S. cerevisiae deletion strains, locus YDL005C, strain med2, stronger effect = lower value 0.973 | S. cerevisiae deletion strains, locus YDL035C, strain GPR1, stronger effect = lower value 1.03 | S. cerevisiae deletion strains, locus YDL040C, strain nat1, stronger effect = lower value 0.975 | S. cerevisiae deletion strains, locus YDL074C, strain BRE1, stronger effect = lower value 0.979 | S. cerevisiae deletion strains, locus YDL101C, strain DUN1, stronger effect = lower value 0.976 | S. cerevisiae deletion strains, locus YDL185W, strain tfp1, stronger effect = lower value 0.982 | S. cerevisiae deletion strains, locus YDL192W, strain arf1, stronger effect = lower value 0.974 | S. cerevisiae deletion strains, locus YDR001C, strain nth1, stronger effect = lower value 0.988 | S. cerevisiae deletion strains, locus YDR069C, strain doa4, stronger effect = lower value 0.979 | S. cerevisiae deletion strains, locus YDR101C, strain arx1, stronger effect = lower value 0.984 | S. cerevisiae deletion strains, locus YDR137W, strain rgp1, stronger effect = lower value 0.987 | S. cerevisiae deletion strains, locus YDR159W, strain sac3, stronger effect = lower value 1.01 | S. cerevisiae deletion strains, locus YDR162C, strain NBP2, stronger effect = lower value 1.02 | S. cerevisiae deletion strains, locus YDR195W, strain ref2 0.99 | S. cerevisiae deletion strains, locus YDR297W, strain sur2, stronger effect = lower value 0.995 | S. cerevisiae deletion strains, locus YDR318W, strain mcm21, stronger effect = lower value 0.983 | S. cerevisiae deletion strains, locus YDR334W, strain swr1, stronger effect = lower value 0.976 | S. cerevisiae deletion strains, locus YDR335W, strain msn5, stronger effect = lower value 0.984 | S. cerevisiae deletion strains, locus YDR388W, stronger effect = lower value 0.968 | S. cerevisiae deletion strains, locus YDR392W, strain spt3, stronger effect = lower value 0.904 | S. cerevisiae deletion strains, locus YDR502C, strain sam2, stronger effect = lower value 0.991 | S. cerevisiae deletion strains, locus YEL003W, strain gim4, stronger effect = lower value 0.963 | S. cerevisiae deletion strains, locus YEL037C, strain rad23, stronger effect = lower value 0.976 | S. cerevisiae deletion strains, locus YEL061C, strain CIN8 (second series), stronger effect = lower value 0.988 | S. cerevisiae deletion strains, locus YEL061C, strain CIN8, stronger effect = lower value 0.994 | S. cerevisiae deletion strains, locus YER015W, strain faa2, stronger effect = lower value 0.991 | S. cerevisiae deletion strains, locus YER016W, strain bim1, stronger effect = lower value 0.95 | S. cerevisiae deletion strains, locus YER110C, stronger effect = lower value 0.958 | S. cerevisiae deletion strains, locus YER111C, strain swi4, stronger effect = lower value 0.983 | S. cerevisiae deletion strains, locus YER155C, strain BEM2 (second series), stronger effect = lower value 1.03 | S. cerevisiae deletion strains, locus YER155C, strain BEM2, stronger effect = lower value 0.984 | S. cerevisiae deletion strains, locus YER167W, strain BCK2, stronger effect = lower value 1 | S. cerevisiae deletion strains, locus YFR010W, strain ubp6, stronger effect = lower value 1.01 | S. cerevisiae deletion strains, locus YGL078C, strain dbp3, stronger effect = lower value 0.971 | S. cerevisiae deletion strains, locus YGL086W, strain mad1, stronger effect = lower value 0.98 | S. cerevisiae deletion strains, locus YGL167C, strain pmr1, stronger effect = lower value 0.983 | S. cerevisiae deletion strains, locus YGL173C, strain kem1, stronger effect = lower value 0.979 | S. cerevisiae deletion strains, locus YGL227W, strain vid30, stronger effect = lower value 0.999 | S. cerevisiae deletion strains, locus YGL240W, strain doc1, stronger effect = lower value 1.01 | S. cerevisiae deletion strains, locus YGL248W, strain PDE1, stronger effect = lower value 0.98 | S. cerevisiae deletion strains, locus YGL253W, strain hxk2, stronger effect = lower value 0.974 | S. cerevisiae deletion strains, locus YGR135W, strain pre9, stronger effect = lower value 0.969 | S. cerevisiae deletion strains, locus YGR229C, strain SMI1, stronger effect = lower value 1.02 | S. cerevisiae deletion strains, locus YGR252W, strain gcn5, stronger effect = lower value 1.02 | S. cerevisiae deletion strains, locus YHR013C, strain ard1, stronger effect = lower value 0.954 | S. cerevisiae deletion strains, locus YHR027C, strain rpn1, stronger effect = lower value 0.992 | S. cerevisiae deletion strains, locus YHR030C, strain SLT2, stronger effect = lower value 0.99 | S. cerevisiae deletion strains, locus YHR079C, strain IRE1 (second series), stronger effect = lower value 0.965 | S. cerevisiae deletion strains, locus YHR094C, strain hxt1, stronger effect = lower value 0.97 | S. cerevisiae deletion strains, locus YHR129C, strain ARP1, stronger effect = lower value 0.993 | S. cerevisiae deletion strains, locus YHR142W, strain chs7, stronger effect = lower value 0.959 | S. cerevisiae deletion strains, locus YHR200W, strain rpn10, stronger effect = lower value 0.983 | S. cerevisiae deletion strains, locus YIL066C, strain RNR3, stronger effect = lower value 1 | S. cerevisiae deletion strains, locus YIL073C, strain SPO22, stronger effect = lower value 0.972 | S. cerevisiae deletion strains, locus YIL125W, strain kgd1, stronger effect = lower value 0.963 | S. cerevisiae deletion strains, locus YIR030C, strain dcg1, stronger effect = lower value 0.965 | S. cerevisiae deletion strains, locus YJL092W, strain hpr5, stronger effect = lower value 0.963 | S. cerevisiae deletion strains, locus YJL095W, strain BCK1 (second series), stronger effect = lower value 0.945 | S. cerevisiae deletion strains, locus YJL095W, strain BCK1, stronger effect = lower value 0.96 | S. cerevisiae deletion strains, locus YJL115W, strain asf1, stronger effect = lower value 0.976 | S. cerevisiae deletion strains, locus YJL129C, strain trk1, stronger effect = lower value 0.965 | S. cerevisiae deletion strains, locus YJL134W, strain LCB3, stronger effect = lower value 0.99 | S. cerevisiae deletion strains, locus YJL154C, strain vps35, stronger effect = lower value 0.966 | S. cerevisiae deletion strains, locus YJL164C, strain tpk1, stronger effect = lower value 1 | S. cerevisiae deletion strains, locus YJL166W, strain qcr8, stronger effect = lower value 1 | S. cerevisiae deletion strains, locus YJL168C, strain set2, stronger effect = lower value 0.966 | S. cerevisiae deletion strains, locus YJL187C, strain SWE1 (second series), stronger effect = lower value 0.982 | S. cerevisiae deletion strains, locus YJR043C, strain POL32, stronger effect = lower value 1.04 | S. cerevisiae deletion strains, locus YKL009W, strain mrt4, stronger effect = lower value 0.963 | S. cerevisiae deletion strains, locus YKL068W, stronger effect = lower value 0.987 | S. cerevisiae deletion strains, locus YKL085W, strain MDH1 (second series), stronger effect = lower value 0.985 | S. cerevisiae deletion strains, locus YKL085W, strain MDH1, stronger effect = lower value 0.985 | S. cerevisiae deletion strains, locus YKL160W, strain elf1, stronger effect = lower value 0.943 | S. cerevisiae deletion strains, locus YKR001C, strain vps1, stronger effect = lower value 0.968 | S. cerevisiae deletion strains, locus YKR026C, strain gcn3, stronger effect = lower value 0.993 | S. cerevisiae deletion strains, locus YKR091W, strain srl3, stronger effect = lower value 0.97 | S. cerevisiae deletion strains, locus YLL001W, strain dnm1, stronger effect = lower value 1.01 | S. cerevisiae deletion strains, locus YLL026W, stronger effect = lower value 0.997 | S. cerevisiae deletion strains, locus YLL041C, strain sdh2, stronger effect = lower value 0.96 | S. cerevisiae deletion strains, locus YLR027C, strain aat2, stronger effect = lower value 0.997 | S. cerevisiae deletion strains, locus YLR039C, strain RIC1, stronger effect = lower value 0.991 | S. cerevisiae deletion strains, locus YLR058C, strain SHM2, stronger effect = lower value 0.984 | S. cerevisiae deletion strains, locus YLR102C, strain apc9, stronger effect = lower value 0.982 | S. cerevisiae deletion strains, locus YLR221C, strain rsa3, stronger effect = lower value 1.01 | S. cerevisiae deletion strains, locus YLR258W, strain gsy2, stronger effect = lower value 0.962 | S. cerevisiae deletion strains, locus YLR262C, strain YPT6 (second series), stronger effect = lower value 0.985 | S. cerevisiae deletion strains, locus YLR262C, strain YPT6, stronger effect = lower value 0.986 | S. cerevisiae deletion strains, locus YLR268W, strain sec22, stronger effect = lower value 0.965 | S. cerevisiae deletion strains, locus YLR320W, strain mms22, stronger effect = lower value 1.01 | S. cerevisiae deletion strains, locus YLR330W, strain CHS5, stronger effect = lower value 0.99 | S. cerevisiae deletion strains, locus YLR342W, strain FKS1 (second series), stronger effect = lower value 1.02 | S. cerevisiae deletion strains, locus YLR342W, strain FKS1, stronger effect = lower value 0.977 | S. cerevisiae deletion strains, locus YLR357W, strain rsc2, stronger effect = lower value 0.994 | S. cerevisiae deletion strains, locus YLR370C, strain arc18, stronger effect = lower value 0.99 | S. cerevisiae deletion strains, locus YLR371W, strain rom2, stronger effect = lower value 0.96 | S. cerevisiae deletion strains, locus YLR384C, strain iki3, stronger effect = lower value 1.01 | S. cerevisiae deletion strains, locus YLR418C, strain cdc73, stronger effect = lower value 0.974 | S. cerevisiae deletion strains, locus YML016C, strain PPZ1, stronger effect = lower value 0.989 | S. cerevisiae deletion strains, locus YML032C, strain rad52, stronger effect = lower value 0.981 | S. cerevisiae deletion strains, locus YML120C, strain ndi1, stronger effect = lower value 0.979 | S. cerevisiae deletion strains, locus YML124C, strain tub3, stronger effect = lower value 0.973 | S. cerevisiae deletion strains, locus YMR058W, strain fet3, stronger effect = lower value 0.988 | S. cerevisiae deletion strains, locus YMR078C, strain ctf18, stronger effect = lower value 0.958 | S. cerevisiae deletion strains, locus YMR125W, strain sto1, stronger effect = lower value 0.97 | S. cerevisiae deletion strains, locus YMR129W, stronger effect = lower value 0.975 | S. cerevisiae deletion strains, locus YMR205C, strain PFK2, stronger effect = lower value 1.01 | S. cerevisiae deletion strains, locus YMR223W, strain ubp8, stronger effect = lower value 0.977 | S. cerevisiae deletion strains, locus YMR231W, strain pep5, stronger effect = lower value 0.987 | S. cerevisiae deletion strains, locus YMR263W, strain SAP30, stronger effect = lower value 0.979 | S. cerevisiae deletion strains, locus YMR307W, strain GAS1, stronger effect = lower value 1.03 | S. cerevisiae deletion strains, locus YNL067W, strain RPL9B, stronger effect = lower value 0.961 | S. cerevisiae deletion strains, locus YNL071W, strain lat1, stronger effect = lower value 0.993 | S. cerevisiae deletion strains, locus YNL128W, strain TEP1, stronger effect = lower value 0.973 | S. cerevisiae deletion strains, locus YNL153C, strain GIM3, stronger effect = lower value 0.981 | S. cerevisiae deletion strains, locus YNL209W, strain ssb2, stronger effect = lower value 0.98 | S. cerevisiae deletion strains, locus YNL233W, strain BNI4, stronger effect = lower value 0.965 | S. cerevisiae deletion strains, locus YNL248C, strain rpa49, stronger effect = lower value 0.907 | S. cerevisiae deletion strains, locus YNL250W, strain rad50, stronger effect = lower value 0.962 | S. cerevisiae deletion strains, locus YNL271C, strain bni1, stronger effect = lower value 0.962 | S. cerevisiae deletion strains, locus YNL298W, strain CLA4, stronger effect = lower value 0.966 | S. cerevisiae deletion strains, locus YNL307C, strain MCK1, stronger effect = lower value 0.981 | S. cerevisiae deletion strains, locus YNL322C, strain KRE1 (second series), stronger effect = lower value 0.96 | S. cerevisiae deletion strains, locus YNR049C, strain mso1, stronger effect = lower value 0.968 | S. cerevisiae deletion strains, locus YNR052C, strain pop2, stronger effect = lower value 0.966 | S. cerevisiae deletion strains, locus YOL012C, strain htz1 0.786 | S. cerevisiae deletion strains, locus YOL147C, strain pex11, stronger effect = lower value 0.971 | S. cerevisiae deletion strains, locus YOR001W, strain rrp6, stronger effect = lower value 1.04 | S. cerevisiae deletion strains, locus YOR061W, strain CKA2, stronger effect = lower value 0.993 | S. cerevisiae deletion strains, locus YOR069W, strain VPS5, stronger effect = lower value 0.986 | S. cerevisiae deletion strains, locus YOR070C, strain gyp1, stronger effect = lower value 0.988 | S. cerevisiae deletion strains, locus YOR080W, strain dia2, stronger effect = lower value 0.957 | S. cerevisiae deletion strains, locus YOR083W, strain WHI5, stronger effect = lower value 0.914 | S. cerevisiae deletion strains, locus YOR106W, strain vam3, stronger effect = lower value 0.942 | S. cerevisiae deletion strains, locus YOR136W, strain idh2, stronger effect = lower value 0.986 | S. cerevisiae deletion strains, locus YOR144C, strain elg1, stronger effect = lower value 0.972 | S. cerevisiae deletion strains, locus YOR184W, strain ser1, stronger effect = lower value 0.979 | S. cerevisiae deletion strains, locus YOR265W, strain rbl2, stronger effect = lower value 0.989 | S. cerevisiae deletion strains, locus YOR270C, strain vph1, stronger effect = lower value 0.939 | S. cerevisiae deletion strains, locus YOR290C, strain snf2, stronger effect = lower value 0.962 | S. cerevisiae deletion strains, locus YOR316C, strain cot1, stronger effect = lower value 0.98 | S. cerevisiae deletion strains, locus YPL051W, strain arl3, stronger effect = lower value 0.992 | S. cerevisiae deletion strains, locus YPL078C, strain atp4, stronger effect = lower value 0.953 | S. cerevisiae deletion strains, locus YPL106C, strain sse1, stronger effect = lower value 0.982 | S. cerevisiae deletion strains, locus YPL240C, strain hsp82, stronger effect = lower value 1.01 | S. cerevisiae deletion strains, locus YPR119W, strain clb2, stronger effect = lower value 0.973 | S. cerevisiae deletion strains, locus YPR141C, strain kar3, stronger effect = lower value 0.961 | S. cerevisiae deletion strains, locus YPR163C, strain tif3, stronger effect = lower value 0.981 | S. cerevisiae deletion strains, locus YPR167C, strain met16, stronger effect = lower value 0.962 | S. cerevisiae deletion strains, strain wtn01, stronger effect = lower value 0.963 | S. cerevisiae strains, strain wild type, stronger effect = lower value 0.995
